From PubChem BioAssay
CHO-K1 Ca ag – counter-screen for M1 agonists: effect in parental CHO-K1 cells; 0.48% of 360,000 active; AID 602248, 2012; activation, % at 3 µM; Fluo-8 calcium fluorescence; scaled to maximal ATP response, vehicle zero; in the data active means activation above about 15%;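 further: untransfected CHO-K1 host cells lacking M1 receptor as counterscreen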
M4 antag – human M4 muscarinic receptor antagonists, primary screen, CHO cells, Fluo-8 calcium fluorescence | Muscarinic acetylcholine receptor M4 (Homo sapiens), P08173 | CHO-hM4 cells, ACh EC80 | inhibition, % at 3 µM | 0.73% of 360,000 active | AID 624125, 2012;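 active means inhibition above its plate's cutoff, the mean inhibition of sample wells plus 3 SD, cut at about 27% in these data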;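 further: 0% = acetylcholine EC80 with DMSO and 100% = DMSO without agonist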
Target sequence (P08173 whole entry, looked up): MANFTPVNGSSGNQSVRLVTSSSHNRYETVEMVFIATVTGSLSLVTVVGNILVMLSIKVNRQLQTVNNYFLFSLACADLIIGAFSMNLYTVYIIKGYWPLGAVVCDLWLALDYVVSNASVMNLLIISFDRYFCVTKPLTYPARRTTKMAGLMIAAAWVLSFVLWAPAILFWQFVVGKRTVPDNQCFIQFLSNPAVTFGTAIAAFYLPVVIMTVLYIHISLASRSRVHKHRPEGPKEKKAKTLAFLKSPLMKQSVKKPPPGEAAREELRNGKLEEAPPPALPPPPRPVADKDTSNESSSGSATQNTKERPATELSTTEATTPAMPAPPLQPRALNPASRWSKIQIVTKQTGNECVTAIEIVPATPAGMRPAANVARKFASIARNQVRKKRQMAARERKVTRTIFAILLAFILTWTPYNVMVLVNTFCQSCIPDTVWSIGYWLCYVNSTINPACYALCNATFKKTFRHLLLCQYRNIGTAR
M4 PAM – human M4 muscarinic receptor positive allosteric modulators, primary screen, CHO-K1 cells, Fluo-8 calcium fluorescence. Muscarinic acetylcholine receptor M4 (Homo sapiens), P08173. CHO-K1 hM4/Gqi5, ACh EC20; 0% = ACh EC20, 100% = maximal ACh. AID 624126, 2012. 0.4% of 360,000 active. activation, % at 3 µM;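 active means activation above its plate's cutoff, the mean activation of sample wells plus 3 SD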
CHO-K1 Ca antag – counter-screen for M1 antagonists: effect in parental CHO-K1 cells; AID 602250; 0.6% of 360,000 active; ATP-induced calcium, Fluo-8 fluorescence; inhibition, % at 3 µM;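 active means inhibition above a per-plate cutoff, the plate's mean sample inhibition plus 3 SD, cut at about 24% in these data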;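 further: 0% = DMSO plus EC80 ATP and 100% = DMSO alone without ATP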
CHRM4 agonist – human M4 muscarinic receptor agonists, primary screen, CHO-K1 cells, Fluo-8 calcium fluorescence; Muscarinic acetylcholine receptor M4 (Homo sapiens), P08173; CHO-K1 hM4/Gqi5; vehicle 0%, full acetylcholine response 100%; activation, % at 3 µM; 0.14% of 360,000 active; AID 624127, 2012;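 active means activation above the run mean over all test wells plus 3 SD, cut at about 32% in these data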;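 further: peak over basal fluorescence ratio per well then scaled between controls; 0% = DMSO wells and 100% = acetylcholine at EC100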
CHO-K1 Ca PAM – nonselective calcium activators in parental CHO-K1 cells, primary screen, counter-screen for M1 PAM project, cell-based, Fluo-8 calcium fluorescence, full deck, 1536-well; ATP EC20; 0% at ATP EC20, 100% at ATP max; activation, % at 3 µM; 0.02% of 360,000 active; AID 602247, 2012;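 active means activation above the run cutoff, the mean activation of all test compounds plus 3 SD, cut at about 40% in these data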;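 further: peak over basal fluorescence ratio in a 140 s read after ATP addition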
* hit, by the source's call. A selection: hits, their analogues and other compounds. The true share with any hit is near 2%.

SMILES | CHO-K1 Ca ag | M4 antag | M4 PAM | CHO-K1 Ca antag | CHRM4 agonist | CHO-K1 Ca PAM
O=C(NCC1CCN(Cc2ccc(Cl)cc2)CC1)C1CCCN(c2ncnc3c2nc2n3CCCCC2)C1 (centres undefined) | 3 | 84* | -23 | -4 | 10 | 10
C=CC[C@H](CC(=O)N(CCO)Cc1ccccc1)C(=O)NC[C@H](OC(=O)[C@@H](CC=C)Cc1ccc(F)cc1)c1ccccc1 | 6 | 30* | -14 | 4 | 21 | -1
COc1ccc(OCCC(=O)OCC(=O)NCCc2ccccc2)cc1 | 3 | -6 | 0 | -15 | 3 | 2
COc1cc(C)ccc1S(=O)(=O)NC(=O)C1(C)CCN1C(=O)c1ccc(C2CCCCC2)cc1 (centres undefined) | 0 | -2 | -2 | 27* | -1 | -14
Cc1ccc(-n2nc3c(=O)n(CCCC(=O)NCc4ccccc4Cl)nc(C)c3c2C)cc1 | 1 | -7 | -2 | -26 | -1 | 15
Cc1ccc(CCNS(=O)(=O)c2ccc3c(c2)N(C)CCO3)cc1 | 4 | -4 | -1 | -10 | 7 | -10
CCN(CC)CCOC(=O)c1ccc(NC(=O)c2ccc(Cl)c(S(=O)(=O)N3CCCCCC3)c2)cc1 | 2 | 36* | -21 | 4 | 5 | -6
CCCNc1c(NS(=O)(=O)c2ccc(Cl)s2)c(=O)oc2ccccc12 | 0 | -1 | -3 | 29* | 2 | -12
COc1ccc(S(=O)(=O)n2c(N)nc3ccccc32)cc1 | 1 | 73* | -14 | 0 | 7 | -9
COc1cccc(C(=O)Nc2cc(-c3cn4cccnc4n3)ccc2C)c1 | 2 | -8 | -4 | -9 | 7 | 13
Cc1cc(C)c(NC(=O)CNC(=O)COC(=O)CNC(=O)c2ccc(Cl)cc2Cl)c(C)c1 | 0 | -5 | 4 | -5 | 0 | 13
Nc1nc2ccccc2n1S(=O)(=O)c1ccc(Cl)cc1 | 0 | 52* | -14 | 3 | 2 | -4
CCCS(=O)(=O)NC(=O)C1(C)CCN(C(=O)c2cccs2)C1 (centres undefined) | 0 | -9 | 4 | -4 | 0 | 13
CC(=O)c1ccc(OCC(=O)OCC(=O)NCc2ccco2)cc1 | 0 | -13 | 1 | -7 | 1 | -3
Cc1sc(NC(=O)c2ccco2)nc1-c1ccc2c(c1)CC(C)N2C(=O)C1CC1 (centres undefined) | 7 | 32* | -15 | 5 | 17 | 9
Cc1cc(OCCCN2CCC(C(O)(c3ccccc3)c3ccccc3)CC2)ccc1Br | 2 | 29* | -10 | 5 | 17 | -1
CCC(Oc1ccccc1)C(=O)OCC(=O)Nc1sccc1C(N)=O (centres undefined) | 17* | 3 | -2 | 6 | 22 | -19
OCCCNc1ncnc2oc(-c3ccccc3)c(-c3ccccc3)c12 | 2 | 14 | -10 | -2 | 10 | -5
O=C(CCSc1nnc(-c2ccncc2)o1)Nc1ccccc1 | 1 | -10 | 6 | -8 | 2 | 17
CCNC(=O)c1cc(Br)ccc1Cl | 0 | 2 | 26 | 24* | 0 | 10
COc1ccc(CC(=O)Nc2ccc(N3CCN(c4ccc(OC)cc4)CC3)c(C#N)c2)cc1 | 1 | -4 | 10 | 10 | 5 | 1
O=C(Nc1ccc(N2CCN(C(=O)c3ccco3)CC2)c(Cl)c1)c1cc2ccccc2o1 | 6 | 51* | -16 | 8 | 18 | 16
CC(C(=O)NCC1(c2ccccc2)CCCC1)N1CCCC1 (centres undefined) | 1 | 43* | -39 | 3 | 2 | 0
CC1(C)CC(NC(=O)Nc2ccc([N+](=O)[O-])cc2)CC(C)(C)N1 | 0 | -3 | -2 | -2 | 1 | 15
Cc1ccc(-n2nnnc2Sc2ccc(S(=O)(=O)NCCN(C)C)cc2[N+](=O)[O-])cc1 | 1 | 34* | -18 | 8 | 11 | -5
SMILES | CHO-K1 Ca ag | M4 antag | M4 PAM | CHO-K1 Ca antag | CHRM4 agonist | CHO-K1 Ca PAM
S=C(c1ccc(-c2ccc(Cl)cc2)o1)N1CCCCC1 | -1 | 6 | -6 | -30 | -1 | 4
CN(C)C(=O)CCc1ccc2c3c([nH]c2c1)[C@]1(C)[C@@H](C(=O)N2CCOCC2)C[C@H](CC(=O)NCCN2CCOCC2)C(=O)N1CC3 | 0 | -15 | 4 | 24* | -1 | -15
COc1ccc(/C=C/C(=O)N/C(=C\c2ccco2)C(=O)NCCc2nc3ccccc3[nH]2)cc1 | 1 | -3 | -8 | 25* | 4 | -12
CCc1ccc(C(=O)Nc2cc(C)on2)o1 | 0 | -1 | 1 | -10 | 0 | -15
CC(=O)c1c(C)[nH]c(C(=O)Nc2cccc(C(F)(F)F)c2)c1C | 18* | 10 | -14 | 4 | 20 | -11
C/C(=N\Nc1ccccn1)c1ccc(OC(F)F)cc1 | 17* | -5 | 4 | -2 | 1 | 16
O=C(Nc1ccncc1)OCc1ccccc1 | 4 | -1 | -8 | -5 | 4 | -6
CCOC(=O)Nc1ccc2c(c1)N(C(=O)OC)c1ccccc1CC2 | 0 | -6 | 10 | -7 | 0 | 9
CN(CC(=O)Nc1cccc(F)c1)C(=O)c1cc(=O)[nH]c2ccccc12 | 0 | -11 | 12 | -7 | 2 | 6
CCOC(=O)C1CCCN(C2=NC(=O)/C(=C/c3ccc(OC)cc3)S2)C1 (centres undefined) | 1 | 0 | -2 | -12 | 0 | 15
Clc1nccc(NCc2ccccc2)n1 | 1 | 0 | -3 | -2 | 1 | -6
C=CCn1c(O)c(C2=c3ccccc3=NC2=O)c2ccccc21 | 4 | 50* | -13 | -2 | 12 | 22
CN(C)CCCN1C(=O)c2cccc3c(Br)ccc(c23)C1=O | 1 | 4 | -11 | -12 | 1 | 12
O=C(Nc1ccccc1C(F)(F)F)N1CCN(C(c2ccccc2)c2ccccc2)CC1 | 1 | 35* | -27 | 1 | 0 | 12
